# PubChem BioAssay AID1578 (Sanford-Burnham Center for Chemical Genomics, 2009)
# The whole screen tested about 290,000 compounds, of which about 3,000 (1%) were called active. Shown is part of a subset that was picked to be rich in actives. A number with no mark means an inactive call. No stated cut-off is given here; in the data, active means inhibition mostly above about 36% (no sharp cut-off); inactive means mostly below about 34%.
# Experiment: NOD1 signaling inhibitors, primary screen, cell-based, luminescence, uHTS (AID 1578);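 further: HEK-293T reporter cells stimulated with the NOD1 agonist gamma-tri-DAP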
# Conditions: NOD1-driven NF-kB luciferase reporter cells, at 4 µM, active compounds read high
row,Compound,inhibition
1,O=C(Cc1cccs1)NNC(=S)NCc1ccco1,-26.1%
2,C#CC(=O)N(c1cc(OC)ccc1OC)C(C(=O)NC1CCCC1)c1cccs1 (stereo unspecified),-17.4%
3,COC(=O)c1ccc(NC(=O)NCCCl)cc1,-34.1%
4,O=C(/C=C/c1ccc(OC(F)F)cc1)Nc1cccc(S(=O)(=O)N2CCOCC2)c1,-23.1%
5,COc1ccc(-c2nc3ccccn3c2NCc2ccc3c(c2)OCO3)cc1,-27.1%
6,COc1ccc(COc2cc(-c3cccc(OC)c3)nc3ccc(NC(=O)c4ccc(OC)cc4)cc23)cc1,41.3%
7,O=C(CCC(=O)NC1CCCCCCC1)Nc1nnc(C(F)(F)F)s1,4.2%
8,CCCC1S/C(=N/N=C/c2ccc(C)cc2)N(Cc2ccc(OC)cc2)C1=O (stereo unspecified),39.2%
9,O=C(CCl)N(C/C=C/c1ccccc1)c1ccc2c(c1)OCCO2,54.1% (active)
10,C#CCOn1c(-n2nc(C)cc2C)nc2ccccc2c1=O,2.3%
11,COc1ccc(CCNC(=O)CSc2nnc(CNC(=O)c3ccccc3F)o2)cc1OC,-6.3%
12,CSCCC(NC(=O)C1CCC(C)CC1)C(=O)N1CCN(c2ccccn2)CC1 (stereo unspecified),4.8%
13,COc1cc(NC(=O)Cn2ncc(Cl)c(Cl)c2=O)c(C)cc1[N+](=O)[O-],91.3% (active)
14,CCOC(=O)c1c(C)[nH]c(C)c1C(=O)CSc1nc2ccccc2c(=O)n1-c1ccc(C)cc1,-25.1%
15,COC(=O)C1Cc2ccccc2CN1C(=O)CCl (stereo unspecified),39.2%
16,CCCN(CCC)c1ncnc2c1cnn2-c1ccc(OC)cc1,-46.4%
17,Cc1ccc(C2CC(c3cccs3)=NN2C(=O)CCl)cc1 (stereo unspecified),95.3% (active)
18,Cc1ccc(NC(=O)c2ccccc2N(C)S(=O)(=O)c2ccccc2)c(C)c1,-8.8%
19,C/C(=N\Nc1ccc(Cl)cc1)c1ccccn1,-119%
20,Oc1ccccc1/C=N/Nc1cccc2cccnc12,-47.2%
21,COc1ccc(OC)c(-c2cc(C(=O)NCCN3CCOCC3)no2)c1,-5.6%
22,CS(=O)(=O)N(CCC#N)Cc1ccc(C=O)o1,-32.9%
23,Cc1ccccc1-n1c(SCc2csc(Nc3ccccc3)n2)nnc1-c1cccnc1,-18.5%
24,COc1ccc(Cl)cc1NC(=O)CCc1nnc2ccc(N3CCC4(CC3)OCCO4)nn12,10.7%

row,Compound,inhibition
1,COC(=O)c1cn(NC(=O)c2ccc([N+](=O)[O-])cc2Cl)c(=O)c2ccccc12,-35.6%
2,N#C/C(=C(/O)c1ccc(-c2cccc([N+](=O)[O-])c2)o1)c1nc2ccccc2s1,101% (active)
3,Cc1cccc(C)c1N1CCN(c2nc(N(C)C)oc(=O)c2C#N)CC1,18.2%
4,O=C(/C=C/NCc1cccnc1)C(F)(F)C(F)(F)F,-53%
5,CC(C)(C)NC(=S)NCc1cccnc1,5.8%
6,CC(=O)NC(Cc1ccc(C)cc1)C(=O)NC1CCN(C(=O)c2ccc([N+](=O)[O-])cc2)CC1 (stereo unspecified),-4.9%
7,O=S(=O)(Nc1cc(Sc2cccc3cccnc23)c(O)c2ccccc12)c1ccc(F)cc1,-23.7%
8,CC1CC(=O)N(CC(=O)NCc2ccccc2)c2ccccc2S1(=O)=O (stereo unspecified),-32.8%
9,Cc1ccc(C)c(C(=O)CN2C(=O)c3ccccc3C2=O)c1,56.5% (active)
10,Cc1ccc2nc(CNC(=O)C3CCC(=O)N(Cc4ccccc4F)C3)cn2c1 (stereo unspecified),-21.3%
11,COc1cccc(NC(=O)c2ccc(NC(=O)C(C)(C)C)cc2)c1,-63%
12,Cc1ccc(-c2cn3nc(C)c(C)nc3n2)cc1,46.8%
13,Oc1ccc(N=Nc2ccc3c(c2)OCO3)c2ccccc12,109% (active)
14,Cc1ccc2c(Cl)c(C(=O)NCc3cccnc3)sc2c1,12.2%
15,Fc1ccc(C2=NN(c3ccccc3)C(c3ccco3)C2)cc1 (stereo unspecified),4%
16,CC1=CC(C)(C)Nc2ccc(OC(=O)c3ccco3)cc21,98.8% (active)
17,COc1cccc(C2CC(c3cccs3)=NN2S(C)(=O)=O)c1OC (stereo unspecified),-30.3%
18,O=C(NCCCNC(=O)C(F)(F)C(F)F)C(F)(F)C(F)F,-3.6%
19,O=C(C1CC1)N1N=C(c2ccncc2)CC1(O)C(F)(F)F (stereo unspecified),-21.3%
20,Cc1cccc(CSc2ncnc3nc[nH]c23)c1,-13.3%
21,CCOc1cccc(CNc2ccc(O)cc2)c1OCc1ccc(Cl)cc1Cl,7.6%
22,O=C(Nc1cccc(NC(=O)c2cccs2)c1)c1ccc(Br)o1,-17.2%
23,COc1ccc(C(=O)NC2CCN(CC(=O)NCc3ccccc3F)CC2)cc1,-30.3%
24,O=C(NC1CC1)C1CCN(C2CCN(C(=O)/C=C/c3cccc(F)c3F)CC2)CC1,-10.9%

row,Compound,inhibition
1,Cc1oc(S(=O)(=O)N2CCOCC2)cc1C(=O)Nc1ccc(Cl)cc1,0.4%
2,Cc1nc(N2CCN(C(=O)CCC(=O)O)CC2)c2c(C)c(C)sc2n1,-16.7%
3,CCOc1cccc2c1OC1(C)CC2NC(=O)N1c1cccc(C(=O)N2CCN(c3ccccn3)CC2)c1 (stereo unspecified),76.5% (active)
4,O=C(/C=C/c1ccc(OCc2ccccc2)c(OCc2ccccc2)c1)c1cccnc1,87.9% (active)
5,O=C(/C=C/c1ccccc1)Nc1ncn[nH]1,59.8% (active)
6,COc1ccc(CN(C)C(=O)CCl)cc1,10%
7,O=C(COc1ccc(Cl)cc1)NCCCn1ccnc1,-7.5%
8,CCCCCCN1C2=NCCN2c2ccccc21,-24.5%
9,O=Cc1ccccc1OCc1ccc2c(c1)OCO2,16.8%
10,CCCN1C(=O)/C(=C/c2ccc3c(c2)OCO3)NC1=S,-29.7%
11,Cc1ccc(S(=O)(=O)N2CCC(C(=O)NCCCN3CCCC3=O)CC2)cc1C,-29.3%
12,CC(C)CNS(=O)(=O)c1ccc(CCC(=O)Nc2cc(Cl)ccc2Oc2ccccc2)cc1,23.4%
13,Cc1cccc(N2CCN(C(=O)CCCn3c(=S)[nH]c4cc5c(cc4c3=O)OCO5)CC2)c1C,2.8%
14,COc1ccc(-c2nc(N3CCC(C)CC3)[nH]c(=O)c2C#N)cc1,73.1% (active)
15,CCOC(=O)c1cccc(N2C(=O)C3C4C=CC(CC4)C3C2=O)c1 (stereo unspecified),7.8%
16,Cc1ccsc1/C=N\NC(=O)Cn1nnc2ccccc21,-9.3%
17,CCc1c(C)nc(Nc2nc(C)c3cc(OC)ccc3n2)[nH]c1=O,-42.8%
18,CC(C)N1C/C(=C/c2cccnc2)C(=O)/C(=C/c2cccnc2)C1,49.5%
19,CCCN1C(=O)/C(=C/c2nc3ccccc3c(=O)[nH]2)c2ccccc21,-6.3%
20,O=c1c2cnn(-c3ccccc3)c2nc(-c2cccs2)n1-c1cccc(Cl)c1,-3.1%
21,COc1cccc2sc(Nc3nnc(-c4ccc(F)cc4)o3)nc12,-29.8%
22,CNC(=S)N(CCc1c(C)[nH]c2ccc(C)cc12)Cc1cccnc1,-9%
23,COc1ccc(Nc2nc(-c3c(C)nc4ncccn34)cs2)cc1,17.6%
24,COC(=O)c1ccc(CC(=O)c2nc3ccccc3s2)cc1,-21.3%

row,Compound,inhibition
1,Cc1nn2c(SCC(=O)c3cccs3)cc(C(C)(C)C)nc2c1-c1ccccc1,5.2%
2,CCOC(=O)c1c(C)[nH]c(C(=O)OC/C(O)=C(\C#N)c2nc3ccccc3[nH]2)c1C,-26.6%
3,COc1ccc(CNC(=O)CN(Cc2ccc(Cl)cc2)C(=O)c2csnn2)cc1,-9%
4,CC1CCc2sc3ncnc(N4CCN(C)CC4)c3c2C1 (stereo unspecified),13.5%
5,Cc1cc(Sc2nnc(/N=C/N(C)C)s2)c2ccccc2n1,46.4% (active)
6,O=C(NC1CCCCC1)C1CCN(c2ncccn2)CC1,-38.7%
7,O=C(CCl)NCc1cc(-c2ccc(Cl)cc2)no1,87.7% (active)
8,NC(=NCCCCCCN=C(N)/N=C(\N)Nc1ccc(Cl)cc1)/N=C(\N)Nc1ccc(Cl)cc1,46.6% (active)
9,Cc1ccc(C(=O)c2no[n+]([O-])c2C(=O)c2ccc(C)cc2)cc1,18%
10,CCOC(=O)C1=C(C)NC(=O)NC1c1ccc2c(c1)OCO2 (stereo unspecified),18%
11,Cc1cc(C(=O)N/N=C/c2ccc([N+](=O)[O-])o2)c(C)o1,1.4%
12,c1ccc2nc(-c3ccc(N4CCOCC4)cc3)ccc2c1,11%
13,CCCCN(CCCC)c1ncnc2nc[nH]c12,84.5% (active)
14,Cc1ccc2c(Cl)c(C(=O)Nc3cc(C)on3)sc2c1,-79.3%
15,CCOc1ccc(CCNC(=O)c2cc3sccc3n2C)cc1OCC,26.3%
16,CN(C)c1ccc(/C=C2\C(=N)N3N=C(CC(=O)N4CCCC4)SC3=NC2=O)cc1Br,-16.4%
17,Clc1ccc(/C=C/c2ncc[nH]2)c(Cl)c1,-2%
18,COc1ccc(N2CCN(C(=O)c3oc4ccccc4c3NC(=O)Cc3cccc(OC)c3)CC2)cc1,-28.1%
19,Cc1ccc(NC(=O)CSc2nnc(C)n2CC2CCCO2)cc1 (stereo unspecified),-27.7%
20,COC(=O)c1cc(N=Nc2sc(N)nc2C)cc(C(=O)OC)c1,-4.7%
21,Cc1cc(NC(=O)Nc2cccc(C(F)(F)F)c2)no1,-7.7%
22,O=C(NCc1ccccc1)C1=C[C@@H](C2CC2)C[C@@H](OCCCCO)O1,-27.5%
23,COc1cc(CN2CCCN(C)CC2)cc([N+](=O)[O-])c1O,-23.1%
24,CC(=O)Nc1cccc(NC(=S)Nc2ccc(F)c(Cl)c2)c1,3%
